Composite z-score and z-score data for eight compounds are collected here from PubChem BioAssay.

The subject of assay [1] is wheat germ agglutinin (Triticum aestivum), Alexa647-labelled. Briefly: wheat germ agglutinin binders on compound microarrays, profiling panel, artefact control for SMM control-protein annotation, biochemical, small-molecule microarray, 635/667 nm fluorescence (AID 1140).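 Note: score merges 667 nm feature emission with signal to noise over triplicate slides.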 The note with it: WGA-A647 binding, 635 nm fluorescence, higher = more signal.
Assay [2] has as its target Luciferin 4-monooxygenase (Photinus pyralis) (UniProt P08659). Briefly: firefly luciferase enzyme inhibitors, primary screen, biochemical, luminescence, purified enzyme, 2006 set (AID 1141).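 Note: cell-free assay with purified firefly luciferase at 100 ng per well in PBS; test concentration not given here.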 The note with it: SteadyGlo luminescence, 30 min, higher = more signal, called active from +8 up or from −8 down.
Assay [3] relates to Wnt5a (protein binding on small-molecule microarray). Briefly: Wnt5a binders on small-molecule microarray, primary screen, biophysical, 635/667 nm fluorescence (AID 1142).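 Note: fluorescence read at 667 nm with signal to noise per printed feature.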 The note with it: 635 nm fluorescence, higher = more signal.
Assay [4] is described as follows: cell viability in Huh7 cells, primary screen, cytotoxicity control for HCV replication inhibitor project, CellTiter-Glo luminescence, basal, 48 h (AID 1143).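 Note: Huh7 hepatoma cells carrying a hepatitis C replication reporter with no stimulus; test concentration not given here.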 The note with it: Huh7 HCV replicon, higher = more signal, called active from +8 up or from −8 down. In general terms: ATP-based viability assays read luminescence as a measure of living cells.
The nature of assay [5]: CREB reporter modulators without forskolin, primary screen, cell-based, PC12, CRE-LacZ reporter, unstimulated (AID 1145). The note with it: no forskolin, luminescence, 4.5 h, higher = more signal, called active from +8 up or from −8 down.
The nature of assay [6]: CREB reporter modulators under forskolin, primary screen, cell-based, PC12, CRE-LacZ reporter, forskolin-stimulated (AID 1146).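 Note: PC12 cells with 6xCRE LacZ reporter stimulated by forskolin 10 µM; beta-galactosidase reporter signal reflecting CREB driven transcription.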 To be noted: luminescence, 4.5 h, higher = more signal, called active from +8 up or from −8 down.
Assay [7] concerns the target Streptavidin (Streptomyces avidinii) (UniProt P22629). Briefly: streptavidin binders on small-molecule microarray, primary screen, artefact control for SMM compound annotation, biophysical, 635/667 nm fluorescence (AID 1147).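 Note: signal reflects streptavidin binding to arrayed compounds as a control protein.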 To be noted: streptavidin binding, higher = more signal.
Assay [8] is described as follows: small-molecule binders of probe aInhba, primary screen, biochemical, small-molecule microarray, 635/667 nm fluorescence (AID 1148).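 Note: score merges 667nm spot fluorescence with signal-to-noise for antibody binding to printed compounds.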 The note with it: higher = more signal.
The target of assay [9] is Torsin-1A (Homo sapiens) (UniProt O14656). Description: torsin A binders from cell lysate, primary screen, small-molecule microarray, wild-type, 635/667 nm (AID 1149). To be noted: COS7 hTOR1A-WT lysate, 635 nm fluorescence, higher = more signal.
Assay [10] has the same target. Description: small-molecule binders of mutant TOR1A in lysate, primary screen, cell lysate, small-molecule microarray, COS7 lysate, 635/667 nm fluorescence (AID 1150).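 Note: score pools 667 nm emission and signal to noise measuring lysate protein binding.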 The note with it: COS7 hTOR1A mutant lysate, 635 nm fluorescence, higher = more signal.
Assay [11] deals with Sonic hedgehog protein (Shh). Briefly: small-molecule binders of Shh protein, primary screen, biochemical, small-molecule microarray, 635/667 nm fluorescence (AID 1151).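 Note: Shh protein binding to compounds spotted on small-molecule microarray slides; score combines spot fluorescence intensity with signal-to-noise across triplicate slides.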 To be noted: small-molecule microarray binding, 635 nm fluorescence; higher = more signal.
Assay [12] is described as follows: E. coli DRC41 culture turbidity changes, primary screen, E. coli filamentation inducer project, strain DRC41, OD650, 48 h (AID 1152).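 Note: E. coli MC1000 strain DRC41 lacking acrAB efflux pump and sulA.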 The note with it: E. coli DRC41 (acrAB sulA), higher = more signal, called active from +8 up or from −8 down.
Assay [13] can be described thus: small-molecule binders of probe aLefty1, primary screen, biochemical, small-molecule microarray, 635/667 nm fluorescence (AID 1153).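 Note: score merges spot fluorescence with signal-to-noise ratio from the scanned slide images.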 The note with it: higher = more signal.
Assay [14] in a line: PSAC antagonists in infected red cells, primary screen, cell-based, P. falciparum Indochina, OD700, 1 h (AID 1154). To be noted: P. falciparum Indochina infected RBC osmotic lysis, higher = more signal, called active from +8 up or from −8 down.
Assay [15] is described as follows: PSAC antagonists in infected red cells, primary screen, cell-based, P. falciparum Indochina, OD700, 2 h (AID 1155).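 Note: lysis reports solute entry through the parasite surface anion channel PSAC; channel blockers reduce lysis of infected cells.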 The note with it: P. falciparum Indochina infected erythrocytes, osmotic lysis OD700; higher = more signal, called active from +8 up or from −8 down.
The nature of assay [16]: osmotic lysis modulators in infected erythrocytes, primary screen, PSAC antagonist project, cell-based, P. falciparum Indochina, OD700, 3 h (AID 1156). The note with it: higher = more signal, called active from +8 up or from −8 down.
A short description of assay [17]: PSAC antagonists in infected red cells, primary screen, cell-based, P. falciparum Indochina, OD700, 18 h (AID 1157). The note with it: P. falciparum Indochina infected erythrocytes, osmotic lysis OD700, 18 h; higher = more signal, called active from +8 up or from −8 down.
Assay [18] in a line: modulators of S6 phosphorylation in cells, primary screen, cell-based, A549, cytoblot, luminescence, serum-stimulated (AID 1158).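 Note: serum-stimulated A549 lung adenocarcinoma cells; signal is phosphorylated S6 detected by cytoblot immunostaining with HRP secondary.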 To be noted: A549 phospho-S6 cytoblot, 5 h, higher = more signal.
For assay [19], the target named is NADPH oxidase 2 (Homo sapiens) (UniProt P04839). Description: NOX2-dependent H2O2 signal modulators, primary screen, NOX inhibitor project, cell-based, HEK293-NOX2, PMA-stimulated, Amplex Red fluorescence (AID 1159). Note: test concentration not given here. The note with it: 45 min, higher = more signal, called active from +8 up or from −8 down.
Assay [20] addresses NADPH oxidase 4 (Homo sapiens) (UniProt Q9NPH5). Description: NOX4-dependent H2O2 signal modulators, primary screen, NOX inhibitor project, cell-based, HEK293-NOX4, tetracycline-induced, Amplex Red fluorescence (AID 1160). To be noted: 45 min, higher = more signal, called active from +8 up or from −8 down.

SMILES strings stand for the structures. The source made the active and inactive calls.

Streptavidin (Streptomyces avidinii), sequence (P22629 whole entry, looked up): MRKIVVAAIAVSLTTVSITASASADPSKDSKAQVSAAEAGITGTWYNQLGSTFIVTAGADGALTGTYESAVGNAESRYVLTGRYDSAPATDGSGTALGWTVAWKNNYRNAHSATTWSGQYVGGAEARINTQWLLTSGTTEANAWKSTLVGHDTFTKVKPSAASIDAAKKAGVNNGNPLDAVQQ
NADPH oxidase 4 (Homo sapiens), sequence (Q9NPH5 whole entry, looked up): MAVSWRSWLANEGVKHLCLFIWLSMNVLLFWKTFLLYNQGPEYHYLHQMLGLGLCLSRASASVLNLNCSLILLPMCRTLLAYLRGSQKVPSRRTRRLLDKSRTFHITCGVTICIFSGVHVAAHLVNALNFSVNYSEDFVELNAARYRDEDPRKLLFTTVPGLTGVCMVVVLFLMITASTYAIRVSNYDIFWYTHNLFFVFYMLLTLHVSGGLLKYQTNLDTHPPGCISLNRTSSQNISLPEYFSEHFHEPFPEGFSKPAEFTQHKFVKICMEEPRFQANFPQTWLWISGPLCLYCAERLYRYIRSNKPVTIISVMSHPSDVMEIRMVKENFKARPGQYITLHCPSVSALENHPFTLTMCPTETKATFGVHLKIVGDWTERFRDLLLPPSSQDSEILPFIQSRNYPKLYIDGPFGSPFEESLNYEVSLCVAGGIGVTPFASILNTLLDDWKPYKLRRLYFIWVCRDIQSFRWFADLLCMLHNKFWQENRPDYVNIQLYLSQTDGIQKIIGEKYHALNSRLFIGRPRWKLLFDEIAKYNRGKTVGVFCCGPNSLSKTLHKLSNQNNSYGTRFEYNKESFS
NADPH oxidase 2 (Homo sapiens), sequence (P04839 whole entry, looked up): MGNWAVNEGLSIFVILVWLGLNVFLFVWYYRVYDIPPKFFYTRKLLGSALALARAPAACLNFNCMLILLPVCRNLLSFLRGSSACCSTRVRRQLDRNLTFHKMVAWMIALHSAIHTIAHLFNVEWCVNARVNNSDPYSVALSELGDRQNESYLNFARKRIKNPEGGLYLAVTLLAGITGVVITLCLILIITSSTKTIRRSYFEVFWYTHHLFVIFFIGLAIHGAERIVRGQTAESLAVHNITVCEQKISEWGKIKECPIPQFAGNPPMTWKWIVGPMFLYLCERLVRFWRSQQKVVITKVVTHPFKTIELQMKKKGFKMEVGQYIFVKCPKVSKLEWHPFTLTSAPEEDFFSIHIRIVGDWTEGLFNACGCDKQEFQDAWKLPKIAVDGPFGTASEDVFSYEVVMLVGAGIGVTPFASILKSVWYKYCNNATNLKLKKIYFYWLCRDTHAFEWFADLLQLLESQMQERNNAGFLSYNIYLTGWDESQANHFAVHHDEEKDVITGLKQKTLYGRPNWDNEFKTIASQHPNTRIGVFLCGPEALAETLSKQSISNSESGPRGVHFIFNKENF
Luciferin 4-monooxygenase (Photinus pyralis), sequence (P08659 whole entry, looked up): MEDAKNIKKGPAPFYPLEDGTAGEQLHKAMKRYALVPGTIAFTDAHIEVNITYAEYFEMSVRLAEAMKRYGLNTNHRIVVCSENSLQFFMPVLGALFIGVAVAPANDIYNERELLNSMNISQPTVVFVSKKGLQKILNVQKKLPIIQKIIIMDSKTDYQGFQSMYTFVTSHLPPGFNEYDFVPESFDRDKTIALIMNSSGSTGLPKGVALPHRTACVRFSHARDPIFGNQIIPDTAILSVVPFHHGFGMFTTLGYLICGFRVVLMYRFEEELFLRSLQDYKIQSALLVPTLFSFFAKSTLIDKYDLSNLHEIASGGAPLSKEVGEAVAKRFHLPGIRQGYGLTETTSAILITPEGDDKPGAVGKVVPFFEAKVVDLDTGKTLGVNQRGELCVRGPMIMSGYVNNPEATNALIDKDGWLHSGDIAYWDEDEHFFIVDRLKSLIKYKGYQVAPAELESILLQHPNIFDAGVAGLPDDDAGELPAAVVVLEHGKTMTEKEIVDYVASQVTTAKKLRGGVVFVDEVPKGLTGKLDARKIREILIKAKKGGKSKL
Torsin-1A (Homo sapiens), sequence (O14656 whole entry, looked up): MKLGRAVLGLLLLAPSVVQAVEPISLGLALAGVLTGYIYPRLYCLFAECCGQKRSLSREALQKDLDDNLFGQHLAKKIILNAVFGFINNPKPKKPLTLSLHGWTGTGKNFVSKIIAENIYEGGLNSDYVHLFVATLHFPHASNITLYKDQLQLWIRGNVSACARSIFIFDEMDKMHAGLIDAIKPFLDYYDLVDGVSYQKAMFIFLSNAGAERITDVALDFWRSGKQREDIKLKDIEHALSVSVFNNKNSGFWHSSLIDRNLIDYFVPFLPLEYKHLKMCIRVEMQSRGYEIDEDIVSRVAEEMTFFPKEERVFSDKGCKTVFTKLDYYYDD

Consider `Cc1ccc(N2C(=O)c3ccccc3[C@](C)(C(=O)NCC(F)(F)F)[C@@H]2c2ccc(CO)cc2)nc1`, for which the composite z-score in assay [1] is -0.188; in assay [3], -0.318; in [7], -0.763; in assay [8], -0.179; with Torsin-1A (Homo sapiens) [9], -1.08; with Torsin-1A (Homo sapiens) [10], -0.727. For the same compound, the composite z-score was -1.46 in assay [11] and -0.147 in assay [13]. Besides, the z-score was -0.679 (inactive) in assay [2]; -1.01 (inactive) in assay [4]; 0.234 (inactive) in assay [5]; -1.31 (inactive) in assay [6]; 1.49 (inactive) in [12]; 0.57 (inactive) in assay [14]. In addition, the z-score was 0.253 (inactive) in [15]; -0.317 (inactive) in [16]; 0.127 (inactive) in assay [17]; 0.654 in [18]; -0.103 (inactive) in assay [19]; -1.56 (inactive) in assay [20].
Regarding `O=c1n(-c2ccccc2)c(=O)n2n1CC(COc1ccccc1)=C1[C@@H](CCc3ccccc3)OB(O)C[C@@H]12`, the composite z-score in [1] was 0.576; in assay [3], 0.455; in assay [7] it was 0.117; in [8], 0.0756; in the assay with Torsin-1A (Homo sapiens) [9] it was 0.717; with Torsin-1A (Homo sapiens) [10], -0.0569. Also, the composite z-score is 1.12 in [11] and -0.206 in assay [13]. Moreover, the z-score is -1.2 (inactive) in assay [2]; -1.84 (inactive) in [4]; 1.58 (inactive) in assay [5]; -1.67 (inactive) in [6]; 1.63 (inactive) in assay [12]; 2.27 (inactive) in [14]. For the same compound, the z-score in [15] is -0.302 (inactive); in assay [16], 0.622 (inactive); in assay [17] it was -1.31 (inactive); in assay [18], 0.642; in assay [19], -0.513 (inactive); in assay [20], -0.0712 (inactive).
Regarding `C#CCOc1ccc(C[C@H]2C(=O)O[C@H](Cc3ccccc3)[C@H](/C=C/C3CC3)N2CC#C)cc1`, the composite z-score in assay [1] is -0.311; in assay [3], -0.245; in [7], -0.0298; in assay [8], -0.183; in the assay with Torsin-1A (Homo sapiens) [9] it was 0.498; with Torsin-1A (Homo sapiens) [10], 0.212. Further, the values for the composite z-score in [11] and in [13] were 0.145 and -0.279, respectively. Besides, the z-score is -0.968 (inactive) in assay [2]; -2.48 (inactive) in assay [4]; -0.414 (inactive) in assay [5]; 0.741 (inactive) in assay [6]; 2.04 (inactive) in assay [12]; 0.57 (inactive) in [14]. Moreover, the z-score was -0.251 (inactive) in assay [15]; -0.372 (inactive) in assay [16]; -0.383 (inactive) in [17]; 0.242 in assay [18]; -0.21 (inactive) in [19]; 0.764 (inactive) in assay [20].
For the compound `NC(=O)N1C(=O)C2C(C1=O)C1C=C(c3ccc(CO)cc3)C2C(C2CC2)N1Cc1cc2c(cc1Br)OCO2` (stereo not given), the composite z-score in assay [1] came out at 0.216; in assay [3], 0.0262; in assay [7], 0.368; in assay [8] it was 0.134; with Torsin-1A (Homo sapiens) [9], 0.32; in the assay with Torsin-1A (Homo sapiens) [10] it was 0.127. In addition, the composite z-score was found to be 1.39 in assay [11] and 0.0671 in assay [13]. Moreover, the z-score in assay [2] is -2.17 (inactive); in assay [4], -1.15 (inactive); in assay [5], 7.31 (inactive); in [6], -1.34 (inactive); in [12], 0.737 (inactive); in [14], 14.4 (active). The z-score was 0.537 (inactive) in assay [15]; -0.429 (inactive) in [16]; -1.43 (inactive) in assay [17]; 0.215 in assay [18]; 2.92 (inactive) in assay [19]; 1.48 (inactive) in assay [20].
As to `O=C1O[C@H](c2ccccc2)[C@H](c2ccccc2)N2[C@H]1[C@@H](C(=O)Nc1nc3ccccc3s1)[C@]1(C(=O)Nc3ccc(C#CCCO)cc31)[C@H]2c1ccccc1OCCO`, the composite z-score in assay [1] came to 1.3; in assay [3] it was 0.81; in assay [7], 1.11; in [8], 0.279; with Torsin-1A (Homo sapiens) [9], 0.795; with Torsin-1A (Homo sapiens) [10], 0.778. In addition, the composite z-score came out at 0.384 in assay [11] and 0.634 in [13]. Besides, the z-score is -1.14 (inactive) in assay [2]; -2.88 (inactive) in assay [4]; 0.182 (inactive) in assay [5]; -0.428 (inactive) in assay [6]; 2.34 (inactive) in [12]; 2.76 (inactive) in [14]. For the same compound, the z-score was 2.95 (inactive) in assay [15]; 1.4 (inactive) in assay [16]; 1.69 (inactive) in assay [17]; 0.503 in assay [18]; 0.146 (inactive) in assay [19]; 0.228 (inactive) in [20].
Consider `COc1ccc(/C=C/C(=O)c2cccc(OCC(=O)OC(C)(C)C)c2)cc1`, for which the composite z-score is 0.248 in assay [1]; -0.132 in assay [3]; -0.152 in [7]; -0.363 in assay [8]; 0.349 in the assay with Torsin-1A (Homo sapiens) [9]; 0.179 with Torsin-1A (Homo sapiens) [10]. Also, the composite z-score in assay [11] was -0.139; in assay [13], -0.113. Moreover, the z-score in [2] was -2.64 (inactive); in [4] it was -0.385 (inactive); in assay [5], 0.622 (inactive); in assay [6] it was -0.588 (inactive); in [12] it was 1.42 (inactive); in [14] it was 30.9 (active). The z-score was 25.8 (active) in assay [15]; 0.746 (inactive) in [16]; 1.41 (inactive) in assay [17]; 0.112 in [18]; -1.32 (inactive) in assay [19]; 0.197 (inactive) in [20].
For the compound `CC(C)CNC(=O)[C@@H]1c2ccccc2C(=O)N(Cc2ccc(OC(F)(F)F)cc2)[C@H]1c1ccc(CO)cc1`, the composite z-score in assay [1] is 0.75; in assay [3], 0.314; in [7] it was 0.941; in assay [8] it was 0.25; with Torsin-1A (Homo sapiens) [9], 0.864; with Torsin-1A (Homo sapiens) [10], 0.72. Moreover, the values for the composite z-score in assay [11] and in [13] were 2.02 and 0.315, respectively. Moreover, the z-score in assay [2] is -1.25 (inactive); in assay [4] it was -2.27 (inactive); in [5], -0.646 (inactive); in [6] it was -1.28 (inactive); in [12] it was 3.99 (inactive); in [14] it was 2.06 (inactive). Besides, the z-score in assay [15] was -0.18 (inactive); in assay [16] it was 0.209 (inactive); in assay [17] it was -0.657 (inactive); in assay [18] it was 1.69; in assay [19], -1.43 (inactive); in [20], 0.925 (inactive).
As to `[N-]=[N+]=Nc1ccccc1[C@H]1OC(c2ccc(OCCCO)cc2)=N[C@@]1(Cc1ccccc1)C(N)=O`, the composite z-score was 1.37 in [1]; 0.792 in [3]; 1.92 in assay [7]; 0.329 in assay [8]; 0.596 in the assay with Torsin-1A (Homo sapiens) [9]; 0.622 with Torsin-1A (Homo sapiens) [10]. Also, the composite z-score was found to be 0.281 in assay [11] and 0.752 in assay [13]. Further, the z-score in assay [2] was -12.6 (active); in assay [4] it was -3.44 (inactive); in assay [5] it was 0.862 (inactive); in [6] it was -1.89 (inactive); in assay [12], 1.99 (inactive); in assay [14] it was 31.6 (active). Further, the z-score is 28.4 (active) in [15]; 1.64 (inactive) in [16]; 7.66 (inactive) in [17]; 1.8 in assay [18]; -1.71 (inactive) in [19]; 0.363 (inactive) in [20].
